# Source: PubChem (National Center for Advancing Translational Sciences (NCATS))
# Sampled rows, rich in hits. Any-hit rate of the full collection: about 2.4%.
# D2 PAM-1 – HTS Assay for Positive Allosteric Modulators of the Human D2 Dopamine Receptor: Primary Screen for Potentiators. D(2) dopamine receptor (Homo sapiens), P14416. HEK293 T-REx D2, calcium flux, EC20 dopamine potentiation. potentiation, % at 10 µM. actives 0.34% (n = 340,000). AID 485347, 2010;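 active = potentiation over 3 SD above the plate norm, cut at about 30% in these data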; also: 0% is about no effect
# Target sequence (P14416 whole entry, looked up): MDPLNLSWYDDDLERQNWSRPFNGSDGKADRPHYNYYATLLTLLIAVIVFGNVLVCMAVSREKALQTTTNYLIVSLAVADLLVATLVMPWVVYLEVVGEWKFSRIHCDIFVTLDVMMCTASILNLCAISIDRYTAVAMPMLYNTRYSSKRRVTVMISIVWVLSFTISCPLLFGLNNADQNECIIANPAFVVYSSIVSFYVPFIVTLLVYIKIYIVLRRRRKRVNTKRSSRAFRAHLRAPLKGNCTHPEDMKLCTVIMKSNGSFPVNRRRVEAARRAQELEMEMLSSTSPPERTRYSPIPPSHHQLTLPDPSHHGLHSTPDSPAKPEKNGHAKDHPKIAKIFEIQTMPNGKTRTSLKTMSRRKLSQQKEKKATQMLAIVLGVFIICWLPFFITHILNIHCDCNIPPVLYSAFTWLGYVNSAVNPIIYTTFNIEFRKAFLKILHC
#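 Potentiation of an EC20 dopamine calcium response is measured in a force-coupled, tetracycline-inducible Hek293 Trex D2 line. Compound-only kinetic reads over 180 s flag agonists before dopamine addition.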
# D2 antagonist – HTS Assay for Allosteric Antagonists of the Human D2 Dopamine Receptor: Primary Screen for Antagonists | D(2) dopamine receptor (Homo sapiens), P14416 | HEK293 TREx D2 cells, calcium flux, dopamine EC80 | inhibition, % at 10 µM | actives 2% (n = 340,000); in the data active = inhibition above about 30%; inactive = below that, where a call was filed; also: 0% is about no effect
#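 Antagonism is scored as inhibition of an EC80 dopamine-evoked calcium signal in a force-coupled, tetracycline-inducible HEK293 T-REx D2 line, with compound present 180 s before agonist.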
# D2 PAM-2 – Beta-Arrestin HTS for Positive Allosteric Modulators of the Human D2 Dopamine Receptor: Potentiators. DiscoveRx D2 beta-arrestin cells, luminescence, 90 min; 100% = 57 uM dopamine signal. actives 0.23% (n = 360,000). AID 624464, 2012. potentiation, % (concentration not given with the values); in the data active = potentiation above about 50%; inconclusive = mostly about 30% to 49%
#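 PathHunter D2 cells, attached overnight at 37 deg C, received compound in DMSO plus dopamine at EC20 (50 nM final) for 90 min at 37 deg C. Beta-arrestin recruitment was read as luminescence after 1 h with detection reagent at ambient temperature.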
# D2 ag-1 – Beta-Arrestin HTS for Positive Allosteric Modulators of the Human D2 Dopamine Receptor: Agonists | AID 624465, 2012 | actives 0.084% (n = 360,000) | DiscoveRx PathHunter D2 beta-arrestin, luminescence, 90 min; 100% = 57 uM dopamine signal | D(2) dopamine receptor (Homo sapiens), P14416 | activation, % (concentration not given with the values); in the data active = activation above about 40%; inconclusive = between about 15% and that limit
#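 Agonist mode: compounds alone added to overnight-plated D2 PathHunter cells for 90 min at 37 C, with 57 uM final dopamine (EC100) defining full response. Beta-arrestin recruitment detected by chemiluminescent reagent, read after 1 h at ambient temperature.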
# D2 ag-2 – HTS Assay for Allosteric Agonists of the Human D2 Dopamine Receptor: Primary Screen for Agonists; D(2) dopamine receptor (Homo sapiens), P14416; HEK293 T-REx D2 cells, calcium flux agonist mode; activation, % at 2 µM; actives 0.53% (n = 340,000);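 active = activation over 3 SD above normal in the single-dose calcium agonist read, cut at about 30% in these data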; also: 0% is about no effect
#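 In this primary screen, compounds producing a positive calcium signal within 180 s of addition to tetracycline-induced, force-coupled HEK293 Trex D2 cells are flagged; cells are dye-loaded with a no-wash calcium kit beforehand.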
# D3 ag – qHTS of D3 Dopamine Receptor Agonist: D3 Dopamine Receptor B-arrestin Agonist Confirmatory Assay | shares compounds with D2 ag-2 | DiscoveRx D3 beta-arrestin cells, luminescence, 90 min | Potency, µM (series often up to 76.9 µM), for the others: at the highest dose activation, hits mostly activators | actives 4% (n = 2,300) | AID 720506, 2013;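 also: potency is read from the fitted curve at half-maximal effect; 100% = dopamine control response; nearly all actives have a fitted effect of over 70% in size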
# D2 ag-3 – qHTS of D3 Dopamine Receptor Agonist: D2 Dopamine Receptor B-arrestin Agonist Counterscreen; actives 5.9% (n = 2,300); DiscoveRx PathHunter D2 beta-arrestin, luminescence, 90 min; response scale: percent relative to full dopamine signal; shares compounds with D2 ag-2; AID 720507, 2013; Potency, µM (top dose mostly 76.9 µM), for inactives: at the top dose activation, actives largely listed as activators; also: potency is read from the fitted curve at half-maximal effect; % of control where 0% means no effect; nearly all actives have a fitted effect of over 70% in size
# Starred values were filed as active, the others as inactive; ? = inconclusive; · = not tested or not shown. Unless noted, calls follow the shape of the dose curve; as a rule, active = well fitted activation curve with a large enough effect; inconclusive = small, poorly fitted or top-dose-only effect; inactive = flat fitted curve, though single readings scatter.
SMILES,D2 PAM-1,D2 antagonist,D2 PAM-2,D2 ag-1,D2 ag-2,D3 ag,D2 ag-3
O=C(CSc1ccc(-c2ccccn2)nn1)Nc1cccc(F)c1,-20,-11,-4,2,71*,10%,9%
CCOc1ccccc1CNC(=O)c1cn(-c2ccc(OC)cc2)c(=O)c2ccccc12,8,·,·,·,0,·,·
O=C(NCc1ccccc1Cl)c1ccc2c(c1)ncn2-c1cccc(F)c1,-5,·,·,·,·,·,·
CCn1c(=O)c(CCC(=O)N2CCN(c3ccccn3)CC2)c(C)c2c(C)nn(-c3ccccc3)c21,5,8,-4,6,15,22%,13%
Cc1cc2nc(C3CCN(CC4COc5ccccc5O4)CC3)[nH]c2cc1C (configuration not stated),-19,11,-8,4,47*,17%,?
CCOC(=O)N1CCC(c2cc(=O)n3[nH]cc(C(=O)OC)c3n2)CC1,8,-21,-11,-4,0,·,·
CCN(CC)S(=O)(=O)c1ccc(NC(=O)c2cc(C(=O)OC)cc([N+](=O)[O-])c2)cc1,-19,0,5,3,46*,9%,4%
CCOC(=O)N1CCC(N2CCN(Cc3ccc(F)c(F)c3)C(CCO)C2)CC1 (configuration not stated),-13,15,-7,5,40*,3%,15%
O=C(c1ccco1)N1CCN(Cc2cccc(F)c2)CC1,-24,84*,23,60*,88*,?,20µM*
COc1cc(C(=O)NC23CC4CC(CC(C4)C2)C3)cc(OC)c1OC,-9,10,-7,-6,0,·,·
O=C(c1cc(-c2ccco2)on1)N1CCN(c2ccccc2)CC1,-14,0,-4,0,45*,-5%,0%
Cc1cc(OC(C)C(=O)N2C[C@H]3C[C@@H](C2)c2cccc(=O)n2C3)c2c(C)c(C)c(=O)oc2c1 (some centres not stated),2,-1,-6,-4,41*,-7%,-5%
O=c1cc(CSc2nnc(COc3ccccc3)n2-c2ccccc2)c2ccccc2[nH]1,-1,3,-12,0,-1,·,·
COc1ccc(NC(=O)NCc2ccncc2)c(OC)c1,-5,6,-32,-1,-1,·,·
COc1ccc(OC)c(S(=O)(=O)N2CCN(C(=O)NC3CCCCC3)CC2)c1,-12,8,-1,2,0,·,·
COc1ccccc1CNC(=O)CN1C(=O)NC2(CCCCCCC2)C1=O,·,·,1,1,·,·,·
COc1ccccc1-c1oc2ccccc2c1-c1ccc2cc[nH]c2c1,16,-5,-3,4,0,1%,3%
O=C(N1CCN(Cc2ccccc2)CC1)C12CC3CC(CC(C3)C1)C2,10,-20,-24,-3,-1,·,·
OCCN(CCO)Cc1csc2ccccc12,-4,-3,-16,-5,35*,-8%,-3%
O=C(c1cccnc1)N1CCN(Cc2ccc3c(c2)OCO3)CC1,-4,-7,-19,-2,0,·,·
